Screening results (PubChem BioAssay)
The list is not random: actives were taken first. Their share in the collection is about 0.97%.
TcdB inh: TcdB glycohydrolase inhibition; P18177; TcdB glycohydrolase enzymatic assay, plate reader; inhibition, % at 9.99 µM; actives 0.24% (n = 350,000); AID 652162; in the data active = inhibition above about 10%
Mtb bLac sens: beta-lactam sensitization of Mtb H37Rv. M. tuberculosis H37Rv growth with meropenem, percent inhibition. inhibition, % at 25 µM. actives 0.27% (n = 330,000); call rule not given here;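 also: growth measured after seven days incubation then overnight dye step; 0% = bacteria only wells and 100% = bacteria with antibiotic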
MazF activator: activators of E. coli MazEF toxin-antitoxin RNase; P0AE70; FAM/BHQ RNA-DNA oligo cleavage fluorescence, 5 h; activation, % at 20 µM; actives 0.32% (n = 350,000); AID 504720; in the data active = activation above about 50%
Target sequence (P0AE70 whole entry, looked up): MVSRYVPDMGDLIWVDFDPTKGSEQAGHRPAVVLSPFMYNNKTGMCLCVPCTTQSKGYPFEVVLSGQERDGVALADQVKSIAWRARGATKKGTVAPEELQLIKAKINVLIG
UGM FP inh: Mtb UDP-galactopyranose mutase inhibition | actives 0.06% (n = 320,000) | inhibition, % at 10 µM | purified UGM, fluorescence polarization probe displacement | P9WIQ1; in the data active = inhibition above about 10%, passing the limit was not always enough
RecA intein inh: blocks M. tuberculosis RecA intein splicing; P9WHJ3; cell-free RecA intein splicing, fluorescence; inhibition, % (concentration not given with the values); actives 0.75% (n = 290,000); in the data active = inhibition above about 30%;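 also: 0% = vehicle wells and 100% = reference inhibitor control wells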
Rv3671c protease: inhibitors of M. tuberculosis serine protease Rv3671c; P9WHR9; inhibition, % at 5.96 µM; actives 0.048% (n = 320,000); AID 2606; in the data active = inhibition above about 38%;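 also: extracellular domain of Rv3671c used as enzyme; 0% = enzyme with DMSO and 100% = no enzyme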
Target sequence (P9WHR9 whole entry, looked up, the tested form may be a part): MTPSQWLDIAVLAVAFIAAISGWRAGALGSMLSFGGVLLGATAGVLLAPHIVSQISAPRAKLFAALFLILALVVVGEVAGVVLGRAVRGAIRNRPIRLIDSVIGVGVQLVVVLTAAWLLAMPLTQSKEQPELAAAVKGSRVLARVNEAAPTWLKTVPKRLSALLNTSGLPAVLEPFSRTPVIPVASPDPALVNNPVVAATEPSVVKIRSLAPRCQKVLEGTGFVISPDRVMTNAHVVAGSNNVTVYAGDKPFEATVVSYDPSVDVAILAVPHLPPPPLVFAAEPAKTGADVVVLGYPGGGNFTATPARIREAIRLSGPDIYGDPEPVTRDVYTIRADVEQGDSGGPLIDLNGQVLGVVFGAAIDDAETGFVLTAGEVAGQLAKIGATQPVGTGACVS
* marks the source's active call; other numbers are inactive results.

Nc1ccc(-c2nc3ccc(N)cc3o2)cc1 was read as TcdB inh 10.6*, Mtb bLac sens -0.7, MazF activator 11.3, UGM FP inh -1.5 and Rv3671c protease 10.3.
For COCC(=O)N(C)C[C@H]1Oc2ncc(-c3ccccc3OC)cc2C(=O)N([C@@H](C)CO)C[C@@H]1C the results were TcdB inh 0.4.
`CCN(CC)S(=O)(=O)c1ccc(N2CCN(S(=O)(=O)c3ccccc3)CC2)nc1` gave TcdB inh 1.6, MazF activator -32.6 and RecA intein inh -0.1.
Screening COCCCn1c(=O)/c(=C/c2ccccc2OC(F)F)s/c1=C(\C#N)C(=O)NCCOC returned TcdB inh 0.9 and MazF activator 71.8*.
`C[C@H](CO)N1C[C@H](C)[C@@H](CN(C)CC2CCOCC2)Oc2ncc(-c3ccc(C#N)cc3)cc2C1=O` gave TcdB inh 0.2.
Screening S=C(Nc1ccc(Cl)cc1)c1nc2ccccc2s1 returned MazF activator 10.6, UGM FP inh -4.0, RecA intein inh 0.6 and Rv3671c protease -0.1.
For Cc1cccc(-c2n[nH]c(=S)n2/N=C/C=C/c2ccco2)c1 the results were TcdB inh 10.1*, Mtb bLac sens 32.1, MazF activator -4.1, UGM FP inh 0.1, RecA intein inh -0.8 and Rv3671c protease 0.9.
For COc1ccc(COC(=O)N/N=C(\C)CC(=O)Nc2ccc(Cl)cn2)cc1 the results were TcdB inh 0.6, Mtb bLac sens 1.3, MazF activator 4.7, UGM FP inh -1.0, RecA intein inh 45.3* and Rv3671c protease 11.6.
CC(C)(C)c1ccc(/C=C2\SC(=O)N(CCNC(=O)c3cccc(S(=O)(=O)N4CCOCC4)c3)C2=O)cc1 was read as Mtb bLac sens -14.3, MazF activator -6.3, UGM FP inh -1.7, RecA intein inh 30.9* and Rv3671c protease -50.2.
C[C@@H]1CN([C@@H](C)CO)C(=O)c2cc(NC(=O)C3CC3)ccc2O[C@H]1CN(C)Cc1ccncc1 was read as TcdB inh -1.5.
For C[C@H]1CN([C@@H](C)CO)C(=O)Cc2cc(NS(=O)(=O)c3cn(C)cn3)ccc2O[C@@H]1CN(C)S(C)(=O)=O the results were TcdB inh -1.1.
Cc1cc(C)cc(S(=O)(=O)c2cnc3ccccc3n2)c1 was read as TcdB inh 2.2, Mtb bLac sens -0.1, MazF activator 2.9, UGM FP inh -0.8, RecA intein inh 31.5* and Rv3671c protease 4.5.
For N#CC1=C(N)Oc2n[nH]c(-c3cccs3)c2C1c1ccncc1 (configuration not stated) the results were TcdB inh -1.7, Mtb bLac sens -3.5, MazF activator 3.1, UGM FP inh 1.8, RecA intein inh 59.9* and Rv3671c protease -6.8.
For CC[n+]1c(/C=C/C=C/N(C(C)=O)c2ccccc2)sc2cc(OC)ccc21 the results were TcdB inh -0.6, Mtb bLac sens 2.0, MazF activator 506.0*, UGM FP inh -4.9 and Rv3671c protease -357.6.
Screening CO[C@@H]1CC[C@@H]2CCN(C)C(=O)CCCN(C)C(=O)c3cccc(C#N)c3OC[C@@H]1O2 returned TcdB inh -0.3.
For COc1ccc(OC)c(-c2cc(C(=O)Nc3cc(C)n(Cc4ccc(Cl)cc4)n3)no2)c1 the results were Mtb bLac sens -3.0, MazF activator -28.2, UGM FP inh 5.2 and Rv3671c protease 0.0.
For Cc1ccc(C(=O)NNC2=Nc3cccc4cccc2c34)cc1 the results were Mtb bLac sens 94.0, MazF activator 85.8*, UGM FP inh 2.5, RecA intein inh -1.8 and Rv3671c protease -4.7.
Screening COc1cccc(-c2cc(C(=O)N3CCc4ccccc4C3)[nH]n2)c1 returned TcdB inh 1.5, Mtb bLac sens -9.8, MazF activator 93.4*, UGM FP inh -2.2, RecA intein inh 1.7 and Rv3671c protease -19.5.
For CCCN1[C@@H]2c3ccc(-c4ccc(F)cc4)c(=O)n3C[C@H]1[C@H](CO)[C@H]2C(=O)NCCc1cn(C)cn1 the results were TcdB inh 0.0.
For O=c1c2oc3nc4c(cc3c2ncn1CCCc1ccccc1)CCCC4 the results were TcdB inh 10.9*, Mtb bLac sens 4.9, MazF activator 11.2, UGM FP inh -2.2, RecA intein inh -0.7 and Rv3671c protease -2.0.
`O=c1oc(-c2cccnc2)nc2ccccc12` gave Mtb bLac sens -4.1, MazF activator -18.8, UGM FP inh 1.8, RecA intein inh 0.6 and Rv3671c protease 2.2.
`CNC(=O)C[C@@H]1CC[C@@H]2[C@H](COc3ccc(NS(=O)(=O)c4ccccc4C)cc3C(=O)N2C)O1` gave TcdB inh 15.3*.
CNC(=O)C[C@H]1CC[C@@H]2[C@@H](COc3ccc(NS(=O)(=O)c4ccccc4C)cc3C(=O)N2C)O1 was read as TcdB inh 6.9.
COc1ccc2c3c(n(C)c2c1)[C@@H](CO)N(C(=O)Cc1ccccn1)CC31CCN(Cc2ccccn2)CC1 was read as TcdB inh 0.5.
`CCc1[nH]nc2c1C(c1ccc(Br)s1)C(C#N)=C(N)O2` (configuration not stated) gave Mtb bLac sens 8.0, MazF activator -1.5, UGM FP inh -0.6 and Rv3671c protease -6.6.
For CCCNC(=O)N1CC[C@@H]2[C@H]1c1cc(-c3ccccc3)ccc1N(C)[C@H]2CO the results were TcdB inh 12.1*.
`CC(Sc1nccn1C)C(=O)c1c(N)n(C)c(=O)n(C)c1=O` (configuration not stated) gave TcdB inh 24.4*, Mtb bLac sens -4.6, MazF activator -4.5, UGM FP inh 0.2, RecA intein inh 0.0 and Rv3671c protease 4.5.
Screening CC(C)=CC(=O)Nc1ccc(Cl)cc1 returned TcdB inh -0.4, Mtb bLac sens 9.0, MazF activator -4.2, UGM FP inh 0.1, RecA intein inh -0.7 and Rv3671c protease -1.1.
`CCOC(=O)c1[nH]nc(-c2cc(CC)c(O)cc2O)c1-c1cscn1` gave TcdB inh 15.3*, Mtb bLac sens 3.4, MazF activator -5.9, UGM FP inh 2.3, RecA intein inh -2.3 and Rv3671c protease -1.5.
For COC(=O)c1cc(Br)ccc1-c1ccc(/C=N/n2nnnc2N)o1 the results were Mtb bLac sens -8.6, MazF activator 53.7*, UGM FP inh -1.0, RecA intein inh 1.3 and Rv3671c protease -3.6.
Cc1ccc(C(=O)c2cc(C)sc2N)cc1 was read as TcdB inh 2.0, Mtb bLac sens 9.9, MazF activator -14.6, UGM FP inh 4.0, RecA intein inh -0.3 and Rv3671c protease 1.0.
